Reference: PubChem BioAssay (NCI)
About 83,000 compounds went through this panel and 20% of them were active in at least one assay; those are over-represented in the sample as a whole.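 Single-dose data. Exposure time 48 hours. Values below 10 considered active.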 Calls of active or inactive are those of the source.

system: MDA-MB-468 breast; test: NCI-60 one-dose screen, 48 h (100 = growth as untreated, 0 = no growth, -100 = all killed); details: 10 µM unless noted

Row | SMILES | growth
1 | Fc1ccc(-n2cc(COc3ncnc4sc5c(c34)CCCC5)nn2)cc1Cl | 106% (inactive)
2 | CN(C)CCNc1nc2c3cc(Cl)ccc3nn2c2ccccc12 | 74.2% (inactive)
3 | O=C(CN(C1CCCCC1)C1CCCCC1)Nc1ccc(S(=O)(=O)c2ccc(NC(=O)CN(C3CCCCC3)C3CCCCC3)cc2)cc1 | -55.1% (active)
4 | CCN(CC)CCO/N=C1\CC(c2ccc(OC)c(OC)c2)Oc2ccccc21 (stereo not given) | 80.1% (inactive)
5 | CC(C)(C)[Si](C)(C)OC1[C@@H](COC(=O)NC(=O)CCl)O[C@@H](n2cnc3c(N)ncnc32)[C@H]1O[Si](C)(C)C(C)(C)C (stereo not given in full) | 65% (inactive)
6 | CCCCCC/C=C\CCCCCCCCOc1ccc(CCOP(=O)(O)OCC[N+](C)(C)C)cc1 | 85.5% (inactive)
7 | Cc1nc(N)[nH]c(=O)c1C | 103% (inactive)
8 | CCOC(=O)Cn1c(-c2nonc2NC(=O)c2ccccc2F)nc2ccccc21 | 76% (inactive)
9 | O=C(OCC1OC(n2cc(C(F)(F)F)c(=O)[nH]c2=O)CC1OC(=O)c1ccc([N+](=O)[O-])cc1)c1ccc([N+](=O)[O-])cc1 (stereo not given) | 85.3% (inactive)
10 | COc1ccc(-c2nnc(COc3ccc(NC(=O)Nc4cc(C(F)(F)F)cc(C(F)(F)F)c4)cc3F)o2)cc1 | -9.21% (active)
11 | CC(=O)CSc1ncnc2nc[nH]c12 | 40.6% (inactive)
12 | COc1ccc(/C=C2\Oc3cc(OCCCN4CCCC4)ccc3C2=O)c(OC)c1 | 62% (inactive)
13 | O=C(O)c1ccc(=O)[nH]n1 | 123% (inactive)
14 | C[C@@H](c1ccccc1)[C@@H](C(=O)O)c1ccccc1 | 96.7% (inactive)
15 | c1ccc(CCc2ccccc2-c2cc(-c3ccccc3)on2)cc1 | 93.8% (inactive)
16 | Cn1c(=O)c2[nH]c(C3CC=CCC3)nc2n(C)c1=O (stereo not given) | 107% (inactive)
17 | CN1C(=O)C(=Cc2coc3ccc(Br)cc3c2=O)C(=O)N(C)C1=O | 102% (inactive)
18 | O=C(CSc1nc2sc3c(c2c(=O)n1-c1ccc(Cl)cc1)CCCC3)NNC(=O)Nc1cccc(C(F)(F)F)c1 | 8.29% (active)
19 | COc1cccc(CCC(=O)c2cc3c(N)c(C(=O)Nc4ccccc4)sc3nc2C)c1 | 25.2% (inactive)
20 | S=c1sc2c(Cl)nc(-c3cccnc3)nc2n1-c1ccccc1 | -34.2% (active)

Row | SMILES | growth
21 | Cc1ccc(NC(=O)c2cc(/C=C/C(=O)NO)cc(C(F)(F)F)c2)cc1Nc1nccc(-c2cccnc2)n1 | -24.4% (active)
22 | COc1ccccc1/C=N\Nc1ccc([N+](=O)[O-])cn1 | 109% (inactive)
23 | O=c1cc(CSc2nnc(SCc3cc(=O)oc4c3ccc3ccccc34)o2)c2ccc3ccccc3c2o1 | 110% (inactive)
24 | Cc1ccc2c(n1)C(=O)C(Cl)=C(Nc1ccc(C(F)(F)F)cc1)C2=O | -48.5% (active)
25 | CCc1c(Nc2ccccc2C)nc(N)[nH]c1=O | 105% (inactive)
26 | COc1cc(C2Cc3ncccc3-c3[nH]c(=O)c4cccnc4c32)cc(OC)c1OC (stereo not given) | 22.8% (inactive)
27 | O=c1cc(NC2CCN(CCCc3ccccc3)CC2)c2cc(Cl)ccc2o1 | -13.1% (active)
28 | Oc1cc(O)c2c(c1)O[C@H](c1ccc(O)c(O)c1)[C@@H](O)C2 | 115% (inactive)
29 | O=C1/C=C/[C@@H](O)[C@@H]2C[C@@H](O)C[C@H]2/C=C/CCC[C@H](CCc2ccc(C(F)(F)F)cc2)O1 | -20.3% (active)
30 | CCSC1=NC2C(N(CC)C(=O)N2CC)N1/N=C/C=C/c1ccccc1[N+](=O)[O-] (stereo not given) | -0.585% (active)
31 | Cc1cc(Nc2cc(N3CCN(C)CC3)nc(Sc3ccc(NC(=O)C4CC4)cc3)n2)n[nH]1 | 46.7% (inactive)
32 | O=CNc1ccc2c(c1)Cc1cccc(NC=O)c1-2 | 14.5% (inactive)
33 | C=CCNc1nc(NN2C(=O)c3cccc4cccc(c34)C2=O)nc(-n2cnc3ccccc32)n1 | 80.5% (inactive)
34 | Cc1cc(C)n(C(=O)c2nn(-c3ccc(Cl)cc3)cc2O)n1 | 64.6% (inactive)
35 | O=S(=O)(O)c1ccc(N=NSc2ccc3ccccc3c2)cc1 | 108% (inactive)
36 | CCOc1nc(-c2ccccc2)cc2c(O)c(C(=O)N/N=C/c3ccccc3)[nH]c(=O)c12 | 105% (inactive)
37 | CN(C)CCCC1(c2ccc(F)cc2)OCc2cc(-c3csc4ccccc34)ccc21 (stereo not given) | -68.5% (active)
38 | COc1cc(C)c(C2C(C#N)=C(N)Oc3n[nH]c(-c4cccs4)c32)cc1C(C)C (stereo not given) | 101% (inactive)
39 | COc1ccc(C2CC(c3ccc(OC)cc3OC)=NN2c2ccc(S(N)(=O)=O)cc2)cc1 (stereo not given) | 64.8% (inactive)
40 | BrC1=C(Br)C(Br)(Br)C(Br)=C1Br | 97.7% (inactive)
